For eight molecules, growth results are on record in PubChem BioAssay (NCI).

Common to all, as to assay: NCI-60 one-dose screen, 48 h (100 = growth as untreated, 0 = no growth, -100 = all killed)
Holding throughout (conditions): 10 µM unless noted

Assay [1] deals with DU-145 prostate.
Assay [2] deals with K-562 leukemia.
In assay [3] the test system is MALME-3M melanoma.
The subject of assay [4] is MDA-MB-231 breast.
Assay [5] deals with RXF 393 renal.
For assay [6], the system named is SF-268 CNS.
For assay [7], the system named is SF-295 CNS.
The test system of assay [8] is SF-539 CNS.
In assay [9] the test system is UACC-257 melanoma.
The test system of assay [10] is M14 melanoma.
The test system of assay [11] is HCT-15 colon.
Assay [12] relates to HT29 colon.
The test system of assay [13] is SNB-75 CNS.
The test system of assay [14] is SNB-19 CNS.
The subject of assay [15] is U251 CNS.
Assay [16] has as its system PC-3 prostate.
Assay [17] concerns SK-MEL-5 melanoma.
The test system of assay [18] is UACC-62 melanoma.
For assay [19], the system named is LOX IMVI melanoma.
Assay [20] relates to SK-MEL-28 melanoma.

About 83,000 compounds went through this panel and 20% of them were active in at least one assay; those are over-represented in the sample as a whole.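 The endpoint reported here, percent growth, reads 100 for growth as untreated, 0 for no net growth and -100 for all cells dead.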 Values without a mark were called inactive. Activity calls are given as the source filed them. How the source made its calls: active means growth percent below 10; inactive means the rest.

Turning to `Cc1cc2c(O)c(-c3cc(Cl)ccc3Cl)c3sc(=O)oc3c2cc1C`, the growth in [1] was 69.5%; in [2] it was 28.3%; in assay [3], 100%; in [4], 77.3%; in assay [5], 86%; in assay [6] it was 65%. Besides, the growth in [7] is 72.5%; in [8], 89.9%; in assay [9], 60.8%; in assay [10], 81.1%; in [11] it was 74.5%; in [12], 103%. For the same molecule, the growth in assay [13] was 61.2%; in [14], 77.6%; in [15], 45.4%; in assay [16], 29.2%; in [17], 42.5%; in assay [18], 52.2%. For the same molecule, the growth is 78.4% in assay [19] and 81% in assay [20].

Turning to `CCOC(=O)C#Cc1c(C(=O)OCC)nnn1[C@@H]1O[C@H](CO)[C@H]2OC3(CCCCC3)O[C@H]21`, the growth in assay [1] was 52.1%; in [2] it was 5.02% (active); in assay [3], 55.1%; in [4], 95.6%; in assay [5], 9.92% (active); in assay [6], 94.6%. In addition, the growth is 101% in assay [7]; 81.1% in assay [8]; 46.8% in [9]; 59.4% in assay [10]; -38.8% (active) in [11]; 7.93% (active) in [12]. The growth in assay [13] was 73.1%; in [14], 96%; in [15], 104%; in assay [16] it was 86.7%; in [17], 96.2%; in assay [18], 91.6%. For the same molecule, the results for the growth in assay [19] and in assay [20] were 20.1% and 101%, respectively.

Take `O=c1c2cc(-c3ccccc3)sc2nc2sc(-c3ccccc3)nn12`: the growth in [1] was 103%; in [2] it was 93.8%; in assay [3] it was 94.1%; in [4], 110%; in assay [5] it was 93.2%; in [6], 100%. Moreover, the growth in assay [7] was 98.8%; in assay [8], 107%; in assay [9], 90.9%; in [10], 97.9%; in assay [11], 103%; in assay [12], 93.3%. The growth was 113% in [13]; 102% in [14]; 92.1% in [15]; 95.1% in [16]; 100% in [17]; 109% in assay [18]. The growth in assay [19] and in assay [20] was 107% each time.

`Fc1ccc(-c2nn(-c3ccccc3)cc2-c2nc3ccccc3o2)cc1`: the growth was 90.1% in assay [1]; 37.5% in assay [2]; 63.6% in [3]; 59.1% in assay [4]; 105% in [5]; 58.5% in [6]. In addition, the growth was 45.4% in assay [7]; 91.7% in assay [8]; 102% in assay [9]; 48.2% in assay [10]; 33.9% in assay [11]; 99.6% in [12]. In addition, the growth in assay [13] is 119%; in assay [14], 67.3%; in assay [15] it was 33.4%; in assay [16], 51.6%; in [17], 57.9%; in [18] it was 74.9%. Moreover, the growth in assay [19] was 24.7%; in assay [20], 108%.

For the molecule `COC(=O)c1cc(-c2ccccc2)[nH]c1N/N=C/c1c(Cl)cccc1Cl`, the growth is -5.4% (active) in assay [1]; -21.8% (active) in [2]; -15.2% (active) in [3]; 10.5% in assay [4]; -18.7% (active) in assay [5]; 33.1% in assay [6]. Besides, the growth in [7] is -59.5% (active); in assay [8] it was -33.3% (active); in assay [9] it was 51%; in [10], -12.3% (active); in assay [11], 15%; in assay [12], -8.44% (active). The growth in assay [13] is 0.903% (active); in assay [14], 13.6%; in assay [15], 12.1%; in assay [16], 5.23% (active); in [17], 16.8%; in assay [18], 42.4%. In addition, the growth in [19] was 21%; in [20], 11.4%.

With `CCCCCCCCn1ccc2cc(NC(=O)Cn3cc(CN4CCCCC4)nn3)ccc21`, the growth was 52.2% in [1]; -13.5% (active) in assay [2]; -88.3% (active) in [3]; -37.1% (active) in [4]; -72% (active) in assay [5]; 21.3% in assay [6]. Besides, the growth in [7] was -66.5% (active); in [8] it was -42.3% (active); in assay [9], -49.5% (active); in [10] it was -79.8% (active); in assay [11] it was -40.7% (active); in assay [12], -61.2% (active). The growth is 73.4% in assay [13]; -49.2% (active) in assay [14]; -53.6% (active) in [15]; 54.6% in assay [16]; -93% (active) in [17]; -81.4% (active) in assay [18]. Moreover, the growth in assay [19] was -80.3% (active); in assay [20] it was -85.4% (active).

For the molecule `COc1cc(OC)c2sc(-c3ccc(-n4cncc4-c4ccc(OC)c(OC)c4)cc3)nc2c1`, the growth in [1] was -4.76% (active); in assay [2], 65.5%; in assay [3] it was 73.1%; in assay [4], 68%; in [5], 12.1%; in assay [6], 60.5%. In addition, the growth was 48.8% in [7]; 66.5% in [8]; 71.5% in assay [9]; 67.6% in assay [10]; 17.8% in assay [11]; 35.1% in assay [12]. Moreover, the growth in [13] was 87.1%; in assay [14], 67.1%; in [15], 46%; in assay [16], 27.6%; in [17], 22.5%; in [18], 53.4%. For the same molecule, the results for the growth in assay [19] and in assay [20] were 59.1% and 71.8%, respectively.

In the case of `O=C(CCCCCCN1CC(=O)N2[C@H](c3cc(Br)cs3)c3[nH]c4ccccc4c3C[C@H]2C1=O)NO`, the growth in assay [1] was 29.1%; in assay [2], 10.2%; in assay [3], 18.6%; in assay [4] it was 44%; in assay [5] it was 18.7%; in assay [6], 66.8%. Also, the growth was 45.8% in assay [7]; 43.3% in assay [8]; 27.7% in assay [9]; 37.2% in assay [10]; 96.9% in [11]; 50.7% in assay [12]. The growth in [13] is 26.2%; in assay [14], 41.1%; in assay [15], 33.3%; in assay [16], 46.9%; in [17], 27%; in assay [18] it was 12%. The growth in assay [19] is 8.65% (active); in assay [20], 27.7%.
